Data as given in PubChem BioAssay.
Values without a mark were called inactive. The source made the active and inactive calls. Rule as the data show it, unless noted: active = inhibition above about 30%; inactive = the rest.

Legend:
[1] = target: Nuclear receptor coactivator 3 (Homo sapiens) (UniProt Q9Y6Q9); experiment: NCOA3 GAL4-fusion reporter inhibition – cell-based, luminescence, quadruplicate, confirmation (AID 588792;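 active = mean inhibition over 43.08%, the solvent-only control mean plus 3 SD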;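 also: 0% = DMSO treated cells and 100% = gossypol at 36 µM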); details: HEK293 GAL4-SRC3 luciferase reporter, at 3.6 µM, active compounds read high
[2] = test system: transactivating tegument protein VP16 (Human herpesvirus 1), Gal4-VP16 luciferase reporter; experiment: repression of VP16-driven luciferase reporter – cell-based, luminescence, high throughput, counter-screen for SRC3 inhibitor project (AID 588794); details: mammalian cells, at 3.6 µM, active compounds read high
[3] = target: Nuclear receptor coactivator 1 (Homo sapiens) (UniProt Q15788); experiment: NCOA1 GAL4-fusion reporter inhibition – cell-based, luminescence, quadruplicate, confirmation (AID 588820;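 active = mean inhibition above 46.68%, the untreated control wells mean plus 3 SD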;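 also: 0% = DMSO wells and 100% = gossypol 36 µM treated wells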); details: HEK293 GAL4-SRC1 luciferase reporter, at 3.6 µM, active compounds read high
[4] = repression of VP16-driven luciferase reporter – cell-based, luminescence, high throughput, counter-screen for SRC1 inhibitor project (AID 588824; in the data active = inhibition above about 25%); details: cell-based VP16 transactivation luciferase luminescence; at 3.6 µM; active compounds read high

Nuclear receptor coactivator 3 (Homo sapiens), sequence (Q9Y6Q9 whole entry, looked up, the tested form may be a part): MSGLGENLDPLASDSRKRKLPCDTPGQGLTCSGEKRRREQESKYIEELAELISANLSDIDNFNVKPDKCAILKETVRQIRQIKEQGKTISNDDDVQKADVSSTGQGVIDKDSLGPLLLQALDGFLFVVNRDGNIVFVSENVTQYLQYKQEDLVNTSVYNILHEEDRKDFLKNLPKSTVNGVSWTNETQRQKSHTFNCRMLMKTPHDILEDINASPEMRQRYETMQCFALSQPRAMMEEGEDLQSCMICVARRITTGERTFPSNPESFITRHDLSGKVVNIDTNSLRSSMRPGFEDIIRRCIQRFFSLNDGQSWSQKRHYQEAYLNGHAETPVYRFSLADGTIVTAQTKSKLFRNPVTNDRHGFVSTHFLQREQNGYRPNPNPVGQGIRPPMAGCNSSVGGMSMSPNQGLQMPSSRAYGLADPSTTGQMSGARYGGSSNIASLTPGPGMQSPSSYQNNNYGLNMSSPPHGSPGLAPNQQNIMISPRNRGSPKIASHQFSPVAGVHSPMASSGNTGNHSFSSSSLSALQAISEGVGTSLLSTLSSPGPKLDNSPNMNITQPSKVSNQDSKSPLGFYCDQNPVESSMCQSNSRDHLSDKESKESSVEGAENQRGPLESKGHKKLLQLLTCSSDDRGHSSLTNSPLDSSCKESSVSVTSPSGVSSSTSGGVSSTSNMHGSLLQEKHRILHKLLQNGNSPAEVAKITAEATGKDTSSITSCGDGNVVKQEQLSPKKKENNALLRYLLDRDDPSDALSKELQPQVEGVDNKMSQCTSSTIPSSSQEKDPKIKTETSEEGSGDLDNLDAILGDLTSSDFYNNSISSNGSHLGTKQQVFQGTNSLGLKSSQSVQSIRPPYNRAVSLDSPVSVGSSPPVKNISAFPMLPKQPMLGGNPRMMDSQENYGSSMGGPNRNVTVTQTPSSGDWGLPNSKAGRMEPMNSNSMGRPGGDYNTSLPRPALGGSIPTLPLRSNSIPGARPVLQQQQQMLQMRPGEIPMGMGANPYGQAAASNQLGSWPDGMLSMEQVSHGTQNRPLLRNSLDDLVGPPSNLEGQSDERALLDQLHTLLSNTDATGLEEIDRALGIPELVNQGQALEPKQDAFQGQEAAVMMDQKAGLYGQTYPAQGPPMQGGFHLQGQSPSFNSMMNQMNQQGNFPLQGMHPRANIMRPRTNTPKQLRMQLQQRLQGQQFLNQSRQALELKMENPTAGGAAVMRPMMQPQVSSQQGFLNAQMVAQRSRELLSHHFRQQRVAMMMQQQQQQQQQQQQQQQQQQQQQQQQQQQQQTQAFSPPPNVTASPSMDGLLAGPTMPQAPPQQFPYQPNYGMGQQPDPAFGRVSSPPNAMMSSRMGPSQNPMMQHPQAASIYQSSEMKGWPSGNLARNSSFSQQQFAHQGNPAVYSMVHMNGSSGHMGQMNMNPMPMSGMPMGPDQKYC
Nuclear receptor coactivator 1 (Homo sapiens), sequence (Q15788 whole entry, looked up, the tested form may be a part): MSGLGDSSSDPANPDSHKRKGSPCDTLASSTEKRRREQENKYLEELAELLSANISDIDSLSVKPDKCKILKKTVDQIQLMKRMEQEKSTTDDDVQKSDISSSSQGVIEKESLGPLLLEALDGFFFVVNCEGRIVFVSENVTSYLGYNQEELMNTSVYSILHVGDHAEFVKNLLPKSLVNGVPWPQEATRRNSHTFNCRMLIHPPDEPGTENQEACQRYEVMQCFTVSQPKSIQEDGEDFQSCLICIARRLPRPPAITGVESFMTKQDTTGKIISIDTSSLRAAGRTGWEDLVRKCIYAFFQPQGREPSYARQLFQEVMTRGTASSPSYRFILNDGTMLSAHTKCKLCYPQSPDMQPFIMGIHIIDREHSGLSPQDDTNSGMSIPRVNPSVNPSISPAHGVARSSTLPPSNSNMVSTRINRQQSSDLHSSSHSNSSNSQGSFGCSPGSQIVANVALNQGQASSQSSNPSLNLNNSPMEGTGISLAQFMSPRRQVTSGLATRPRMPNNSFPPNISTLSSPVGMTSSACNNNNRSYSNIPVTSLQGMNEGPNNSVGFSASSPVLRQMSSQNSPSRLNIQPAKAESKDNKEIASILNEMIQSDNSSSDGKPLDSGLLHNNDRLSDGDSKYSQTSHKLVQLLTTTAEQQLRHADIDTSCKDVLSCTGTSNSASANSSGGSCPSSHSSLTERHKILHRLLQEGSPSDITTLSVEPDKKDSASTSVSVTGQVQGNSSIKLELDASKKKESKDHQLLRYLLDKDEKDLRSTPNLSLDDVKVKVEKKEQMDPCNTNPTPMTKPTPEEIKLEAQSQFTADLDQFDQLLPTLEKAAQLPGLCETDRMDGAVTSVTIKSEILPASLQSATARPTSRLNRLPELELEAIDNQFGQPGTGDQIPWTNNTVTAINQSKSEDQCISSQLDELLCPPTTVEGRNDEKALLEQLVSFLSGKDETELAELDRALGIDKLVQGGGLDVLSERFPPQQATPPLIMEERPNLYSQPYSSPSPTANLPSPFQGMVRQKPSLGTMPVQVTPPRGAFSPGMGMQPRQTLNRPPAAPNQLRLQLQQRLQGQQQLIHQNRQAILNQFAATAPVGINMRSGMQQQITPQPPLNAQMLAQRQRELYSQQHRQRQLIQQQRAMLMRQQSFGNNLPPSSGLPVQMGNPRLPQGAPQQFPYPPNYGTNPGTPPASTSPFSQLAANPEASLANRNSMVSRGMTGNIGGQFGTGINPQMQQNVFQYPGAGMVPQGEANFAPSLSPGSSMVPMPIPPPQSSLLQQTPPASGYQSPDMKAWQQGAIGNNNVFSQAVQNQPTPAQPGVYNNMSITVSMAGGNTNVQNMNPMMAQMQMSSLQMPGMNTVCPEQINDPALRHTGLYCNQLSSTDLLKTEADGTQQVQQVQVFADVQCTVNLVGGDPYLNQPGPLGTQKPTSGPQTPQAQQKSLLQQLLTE

Row | Compound | inhibition [1] | inhibition [2] | inhibition [3] | inhibition [4]
1 | CC(=O)NC(c1ccc(C)cc1)c1cc(Cl)c2cccnc2c1O (stereo not given) | 26.4% | 22.3% | 36.4% | 29.6% (active)
2 | Cc1nnsc1C(=O)N/N=C/c1ccc2ccccc2c1O | 84.2% (active) | 71.3% (active) | 75% (active) | 69.8% (active)
3 | CCCN(CCC)c1nc(-c2ccccn2)nc2ccccc12 | 80% (active) | 35.2% (active) | 30.2% | 29.9% (active)
4 | O=C(Nc1nc(-c2ccccc2)cs1)c1ccc2c(=O)n3c(nc2c1)CCCCC3 | 9.45% | 31.6% (active) | -12% | 30.9% (active)
5 | Cc1cc(=O)[nH]c(Nc2cccc(Br)c2)n1 | 22.7% | 23.7% | 34.2% | 24.4%
6 | COc1cccc(CNc2ncnc3ccc(-c4c(C)noc4C)cc23)c1 | 36.6% | 1.06% | 19.3% | -7.49%
7 | c1cnc2ccc(-n3ccnc3)cc2c1 | 24.2% | 23.8% | 19.9% | 22.4%
8 | CC(=O)N1c2ccc(S(=O)(=O)NCC3CCC(C(=O)Nc4cccc(C)n4)CC3)cc2CC1C (stereo not given) | -3.79% | 27.4% | -11.2% | 21.6%
9 | COc1cc(/C=C/C(=O)Nc2ccc(OC)c(S(=O)(=O)N3CCOCC3)c2)ccc1OCC#N | 12.1% | 32.6% (active) | 19.1% | 40.3% (active)
10 | Nc1nc(CCl)nc(Nc2cccc3ccccc23)n1 | 42.7% | 15.4% | 16.1% | 18.8%
11 | Oc1ccc(Nc2nc(N3CCCC3)c3ccccc3n2)cc1 | 25.6% | 42.7% (active) | 34% | 40.2% (active)
12 | CC(C)n1cc(/C=C/c2cc[n+](C)cc2)c2ccccc21 | 14% | 21% | 16.8% | 30.3% (active)
13 | Clc1cncc(Cl)c1N/N=C/c1ccncc1 | 24.8% | 26.7% | 40.4% | 27.4% (active)
14 | COc1ccc(C(=O)Cn2c(C(C)=O)nc3ccccc32)cc1 | -0.47% | -3.82% | -13.6% | -8.2%
15 | O=C(N/N=C/c1cc(Cl)cc(Cl)c1O)c1ccncc1 | 26.5% | 40.9% (active) | 30.7% | 33.7% (active)
16 | CC(=O)NC(c1cc(Cl)c2cccnc2c1O)C(C)C (stereo not given) | 31.1% | 23.5% | 38.5% | 20%
17 | COc1ccc(Nc2nc(N3CCCC3)nc3ccccc23)c(OC)c1 | 16.8% | 37.1% (active) | 5.96% | 33.2% (active)
18 | CCCNC(=O)c1nnsc1S(=O)(=O)c1ccc(Cl)cc1 | 55.7% (active) | 6.39% | -64.8% | 5.6%
19 | Nc1ccn([C@@H]2O[C@H](CO)[C@@H](O)C2O)c(=O)n1 (stereo not given in full) | 33.8% | 30.9% (active) | 32.5% | 19.4%
20 | Cn1nnnc1N=N/C(=N/Nc1ccccc1)c1ccccc1 | 79.8% (active) | 42.9% (active) | 55.5% (active) | 32.8% (active)
21 | NNC(=O)C(=O)Nc1ccc(O)cc1 | 2.12% | 8.64% | -20.1% | -2.23%
22 | CN(C)/C=C/C(=O)c1ccc2noc(-c3ccccc3)c2c1 | 55.5% (active) | 28.1% | 41.3% | 33.7% (active)
23 | COc1cc2oc(=O)cc(-c3ccc(-c4ccc(CO)cc4)cc3)c2c(OC)c1OC | 45.9% (active) | 28.3% | 32.9% | 32.5% (active)
24 | O=C(/C(=C/c1ccc(Cl)cc1)c1nc2ccccc2[nH]1)c1cccs1 | 79.1% (active) | 61.9% (active) | 22.4% | 49.5% (active)
25 | Cc1c(Cl)c([N+](=O)[O-])nn1Cc1ccc(C(=O)N/N=C\c2cc(Cl)ccc2O)o1 | 57.4% (active) | 48.7% (active) | 55.5% (active) | 52.9% (active)
